In PubChem BioAssay (Tox21):
Results filed as inconclusive are left out. Activity calls are given as the source filed them. Unless noted, the call rests on the fitted dose curve.

assay: qHTS assay for small molecule agonists of the p53 signaling pathway (AID 651631); details: HCT-116 p53RE-bla reporter, beta-lactamase FRET ratio, 16 h; series mostly up to 73.3 µM; activation: at the top concentration; further: nearly all actives have a fitted effect of over 15% in size
In short: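 HCT-116 cells carrying a beta-lactamase reporter under p53 response elements were dosed with compound for 16 h at 37 °C. LiveBLAzer B/G FRET substrate was then added for 2 h at room temperature, and fluorescence intensity was read to detect pathway agonism.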
On the % scale 0 is the no-effect control and ±100 the full control effect.

| SMILES | activation |
| --- | --- |
| CCCCC(=O)N(C)C | 0.469% (inactive) |
| CCOc1ccc(NC(=O)OC(C)C)cc1OCC | -0.582% (inactive) |
| CCCCOC(=O)[C@@H](C)Oc1ccc(Oc2ccc(C(F)(F)F)cn2)cc1 | -5.45% [at 95.1 µM] (inactive) |

assay: qHTS assay for small molecules that induce genotoxicity in human embryonic kidney cells expressing luciferase-tagged ATAD5 (AID 651632; active means well fitted activation curve with a large enough effect in the repeat runs; further: nearly all actives have a fitted effect of over 15% in size); details: HEK293T ATAD5-luciferase induction, 16 h; series mostly up to 83.3 µM; activation: at the top concentration
In short: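 Luminescence read-out: after 16 hr compound exposure at 37C, ATAD5-luciferase HEK293T cells received Amplite, 30 min RT, then CCD imaging. A rise in signal marks genotoxic stress.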

| SMILES | activation | outcome |
| --- | --- | --- |
| CCOC(=O)C(C)(C)C | 1.53% [at 95.3 µM] (inactive) |  |
| CCCCC(CC)C(=O)OC(C)C (stereo not given) | -2.02% (inactive) |  |
| CCCCC[Si](OCC)(OCC)OCC | 1.81% (inactive) |  |
| C[CH2][Ge]([Cl])([CH2]C)[CH2]C | 2.93% [at 95.3 µM] (inactive) |  |
| Cc1nc([N+](=O)[O-])cn1-c1ccc([N+](=O)[O-])cc1 | -1.39% (inactive) |  |
| Cc1cccc(Nc2ccncc2S(=O)(=O)NC(=O)NC(C)C)c1 | -1.72% [at 39.1 µM] (inactive) |  |
| N#CCCOCCOCCC#N | -2.46% (inactive) |  |
| CC(C)COC(=O)CCCCC(=O)OCC(C)C | 2.27% (inactive) |  |
| CCc1nccnc1C | 2% (inactive) |  |
| Cc1ncc([N+](=O)[O-])n1CC(O)CCl (stereo not given) | 1.53% [at 39.1 µM] (inactive) |  |
| COc1cccc2sc(N)nc12 | 0.919% [at 95.3 µM] (inactive) |  |
| C[C@H](CCC(=O)O)[C@H]1CC[C@H]2[C@@H]3[C@H](O)C[C@@H]4C[C@H](O)CC[C@]4(C)[C@H]3C[C@H](O)[C@]12C |  | inactive |
| NCCc1ccn[nH]1 | -1.36% [at 39.1 µM] (inactive) |  |
| O=P(O)(O)OCC(O)CO (stereo not given) | 3.83% (inactive) |  |
| CCC1Nc2cc(Cl)c(S(N)(=O)=O)cc2S(=O)(=O)N1 (stereo not given) | 1.8% (inactive) |  |
| O=C(/C=C/c1ccccc1)NCCO | -1.59% (inactive) |  |

| SMILES | activation | outcome |
| --- | --- | --- |
| CCC(C)N (stereo not given) | -1.6% (inactive) |  |
| CNC(=O)C(c1ccccc1)c1ccccc1 | -2.74% (inactive) |  |
| CCCOCCOCCOCCO | -3.02% (inactive) |  |
| O=[Si]=O | 2.06% (inactive) |  |
| C=CCOc1c(Br)cc(C(C)(C)c2cc(Br)c(OCC=C)c(Br)c2)cc1Br | -5.45% (inactive) |  |
| CCC(C)(CCC(C)C)C(=O)[O-].CCC(C)(CCC(C)C)C(=O)[O-].[Zn+2] (stereo not given) | 3.32% (inactive) |  |
| CC(=O)OCC(=O)[C@@]1(O)[C@H](OC(C)=O)C[C@H]2[C@@H]3CCC4=CC(=O)C=C[C@]4(C)[C@@]3(F)[C@@H](O)C[C@@]21C | 7.79% (inactive) |  |
| CC(C)COC(=O)COc1ccc(Cl)cc1Cl | 0.942% (inactive) |  |
| CC(=O)c1ccc(OCC(=O)N2CCCCC2)cc1 | 5.37% (inactive) |  |
| CN=C(NC#N)NCCSCc1csc(N=C(N)N)n1 | 0.645% (inactive) |  |
| C[Si]1(C)N[Si](C)(C)N[Si](C)(C)N1 | 3.61% (inactive) |  |
| Cc1ccccc1C | -2.67% [at 95.3 µM] (inactive) |  |
| O=c1cc(O)c(Cl)c[nH]1 | 3.63% (inactive) |  |
| CCC(CO)CO | -3.57% (inactive) |  |
| COC(/C=C(\C)CCC=C(C)C)OC | -2.57% (inactive) |  |
| CC(C)(CO)[C@@H](O)C(=O)NCCCO | 1.88% (inactive) |  |

assay: qHTS assay for small molecule agonists of the p53 signaling pathway - cell viability (AID 651633); details: p53RE-bla HCT-116 viability, ATP luminescence, 16 h; series mostly up to 83.3 µM; activity change, negative = cytotoxicity: at the top concentration; further: nearly all actives have a fitted effect of over 30% in size
In short: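 Viability counter-read: CellTiter-Glo luminescence (30 min, room temperature) in the same p53RE-bla plates. These plates had been exposed to compounds for 16 h at 37 C.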

| SMILES | activity change, negative = cytotoxicity | outcome |
| --- | --- | --- |
| CCOC(=O)C(C)(C)C | 14% [at 95.3 µM] (inactive) |  |
| CCCCC(CC)C(=O)OC(C)C (stereo not given) | -19% (inactive) |  |
| CCCCC[Si](OCC)(OCC)OCC | -9.54% (inactive) |  |
| CCCCC(=O)N(C)C | 11.2% (inactive) |  |
| C[CH2][Ge]([Cl])([CH2]C)[CH2]C | -16.2% [at 95.3 µM] (inactive) |  |
| Cc1nc([N+](=O)[O-])cn1-c1ccc([N+](=O)[O-])cc1 | -5.75% (inactive) |  |
| Cc1cccc(Nc2ccncc2S(=O)(=O)NC(=O)NC(C)C)c1 | 22.6% [at 39.1 µM] (inactive) |  |
| N#CCCOCCOCCC#N | -15.8% (inactive) |  |
| CC(C)COC(=O)CCCCC(=O)OCC(C)C | 10.5% (inactive) |  |
| CCc1nccnc1C | 22.9% (inactive) |  |
| Cc1ncc([N+](=O)[O-])n1CC(O)CCl (stereo not given) | 16.7% [at 39.1 µM] (inactive) |  |
| CCOc1ccc(NC(=O)OC(C)C)cc1OCC | 5.75% (inactive) |  |
| COc1cccc2sc(N)nc12 | -10.9% [at 95.3 µM] (inactive) |  |
| C[C@H](CCC(=O)O)[C@H]1CC[C@H]2[C@@H]3[C@H](O)C[C@@H]4C[C@H](O)CC[C@]4(C)[C@H]3C[C@H](O)[C@]12C |  | inactive |
| NCCc1ccn[nH]1 | 16.5% [at 39.1 µM] (inactive) |  |
| O=P(O)(O)OCC(O)CO (stereo not given) | 5.87% (inactive) |  |
| CCC1Nc2cc(Cl)c(S(N)(=O)=O)cc2S(=O)(=O)N1 (stereo not given) | 11.9% (inactive) |  |
| O=C(/C=C/c1ccccc1)NCCO | 2.81% (inactive) |  |

| SMILES | activity change, negative = cytotoxicity | outcome |
| --- | --- | --- |
| CCC(C)N (stereo not given) | 21.9% (inactive) |  |
| CNC(=O)C(c1ccccc1)c1ccccc1 | 23.1% (inactive) |  |
| CCCOCCOCCOCCO | 21.4% (inactive) |  |
| O=[Si]=O | 12.3% (inactive) |  |
| C=CCOc1c(Br)cc(C(C)(C)c2cc(Br)c(OCC=C)c(Br)c2)cc1Br | -13.6% (inactive) |  |
| CCCCOC(=O)[C@@H](C)Oc1ccc(Oc2ccc(C(F)(F)F)cn2)cc1 | -7.44% [at 95.3 µM] (inactive) |  |
| CCC(C)(CCC(C)C)C(=O)[O-].CCC(C)(CCC(C)C)C(=O)[O-].[Zn+2] (stereo not given) | 13.9% (inactive) |  |
| CC(=O)OCC(=O)[C@@]1(O)[C@H](OC(C)=O)C[C@H]2[C@@H]3CCC4=CC(=O)C=C[C@]4(C)[C@@]3(F)[C@@H](O)C[C@@]21C | -3.82% (inactive) |  |
| CC(C)COC(=O)COc1ccc(Cl)cc1Cl | 18.6% (inactive) |  |
| CC(=O)c1ccc(OCC(=O)N2CCCCC2)cc1 | -8.76% (inactive) |  |
| CN=C(NC#N)NCCSCc1csc(N=C(N)N)n1 | 6.4% (inactive) |  |
| C[Si]1(C)N[Si](C)(C)N[Si](C)(C)N1 | 19.8% (inactive) |  |
| Cc1ccccc1C | -8.8% [at 95.3 µM] (inactive) |  |
| O=c1cc(O)c(Cl)c[nH]1 | 5.36% (inactive) |  |
| CCC(CO)CO | 7.46% (inactive) |  |
| COC(/C=C(\C)CCC=C(C)C)OC | 13.6% (inactive) |  |
| CC(C)(CO)[C@@H](O)C(=O)NCCCO | -18.1% (inactive) |  |

assay: qHTS assay for small molecules that induce genotoxicity in human embryonic kidney cells expressing luciferase-tagged ATAD5 - cell viability (AID 651634); details: HEK293T ATAD5-luc cells viability, CellTiter-Fluor, 15.5 h; series mostly up to 83.3 µM; activity, negative = cytotoxicity: at the top concentration; further: nearly all actives have a fitted effect of over 25% in size
In short: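 HEK293T ATAD5-luc cells, 2,000/well; compound 15.5 hr, 37C/5% CO2; CellTiter-Fluor 30 min, 37C; fluorescence read.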

| SMILES | activity, negative = cytotoxicity | Potency |
| --- | --- | --- |
| CCOC(=O)C(C)(C)C | 13.3% [at 95.3 µM] (inactive) |  |
| CCCCC(CC)C(=O)OC(C)C (stereo not given) | 15.2% (inactive) |  |
| CCCCC[Si](OCC)(OCC)OCC | -7.29% (inactive) |  |
| CCCCC(=O)N(C)C | 3.1% (inactive) |  |
| C[CH2][Ge]([Cl])([CH2]C)[CH2]C | 14.5% [at 95.3 µM] (inactive) |  |
| Cc1nc([N+](=O)[O-])cn1-c1ccc([N+](=O)[O-])cc1 | 8.28% (inactive) |  |
| Cc1cccc(Nc2ccncc2S(=O)(=O)NC(=O)NC(C)C)c1 | 19.6% [at 39.1 µM] (inactive) |  |
| N#CCCOCCOCCC#N | 18.9% (inactive) |  |
| CC(C)COC(=O)CCCCC(=O)OCC(C)C | 3.27% (inactive) |  |
| CCc1nccnc1C | 11.3% (inactive) |  |
| Cc1ncc([N+](=O)[O-])n1CC(O)CCl (stereo not given) | 15.8% [at 39.1 µM] (inactive) |  |
| CCOc1ccc(NC(=O)OC(C)C)cc1OCC | -1.32% (inactive) |  |
| COc1cccc2sc(N)nc12 | -3.8% [at 95.3 µM] (inactive) |  |
| C[C@H](CCC(=O)O)[C@H]1CC[C@H]2[C@@H]3[C@H](O)C[C@@H]4C[C@H](O)CC[C@]4(C)[C@H]3C[C@H](O)[C@]12C |  | inactive |
| NCCc1ccn[nH]1 | 15% [at 39.1 µM] (inactive) |  |
| O=P(O)(O)OCC(O)CO (stereo not given) | 5.99% (inactive) |  |
| CCC1Nc2cc(Cl)c(S(N)(=O)=O)cc2S(=O)(=O)N1 (stereo not given) | 13% (inactive) |  |
| O=C(/C=C/c1ccccc1)NCCO | 21.8% (inactive) |  |

| SMILES | activity, negative = cytotoxicity | Potency |
| --- | --- | --- |
| CCC(C)N (stereo not given) | 29.7% (inactive) |  |
| CNC(=O)C(c1ccccc1)c1ccccc1 | 6.92% (inactive) |  |
| CCCOCCOCCOCCO | -5.29% (inactive) |  |
| O=[Si]=O | 9.38% (inactive) |  |
| C=CCOc1c(Br)cc(C(C)(C)c2cc(Br)c(OCC=C)c(Br)c2)cc1Br | 14.1% (inactive) |  |
| CCCCOC(=O)[C@@H](C)Oc1ccc(Oc2ccc(C(F)(F)F)cn2)cc1 | 12.2% [at 95.3 µM] (inactive) |  |
| CCC(C)(CCC(C)C)C(=O)[O-].CCC(C)(CCC(C)C)C(=O)[O-].[Zn+2] (stereo not given) | 8.65% (inactive) |  |
| CC(=O)OCC(=O)[C@@]1(O)[C@H](OC(C)=O)C[C@H]2[C@@H]3CCC4=CC(=O)C=C[C@]4(C)[C@@]3(F)[C@@H](O)C[C@@]21C | 7.53% (inactive) |  |
| CC(C)COC(=O)COc1ccc(Cl)cc1Cl | 12.2% (inactive) |  |
| CC(=O)c1ccc(OCC(=O)N2CCCCC2)cc1 | 35.8% (inactive) |  |
| CN=C(NC#N)NCCSCc1csc(N=C(N)N)n1 | -10.5% (inactive) |  |
| C[Si]1(C)N[Si](C)(C)N[Si](C)(C)N1 | 14.2% (inactive) |  |
| Cc1ccccc1C | 13.7% [at 95.3 µM] (inactive) |  |
| O=c1cc(O)c(Cl)c[nH]1 | 14.4% (inactive) |  |
| CCC(CO)CO | 9.35% (inactive) |  |
| COC(/C=C(\C)CCC=C(C)C)OC | 5.25% (inactive) |  |
| CC(C)(CO)[C@@H](O)C(=O)NCCCO | -6.63% (inactive) |  |
